Assay results published in PubChem BioAssay AID1645854 (Buhrlage Lab, Dana-Farber Cancer Institute and Novartis …, 2021).
In all, about 47,000 compounds went through this assay and about 140 (0.3%) were called active. The full list was thinned out, with actives kept by preference. Unmarked numbers belong to inactive results. Rule as the data show it: active = inhibition above about 30%; inactive = the rest.

Each molecule was assayed against Ubiquitin carboxyl-terminal hydrolase 7 (Homo sapiens) (UniProt Q93009) (assay: inhibitors of human USP7 deubiquitinase (AID 1645854)). Settings: purified USP7, Ub-rhodamine cleavage fluorescence; at 20 µM; active compounds read high.
Chain of Ubiquitin carboxyl-terminal hydrolase 7 (Homo sapiens) (Q93009 whole entry, looked up): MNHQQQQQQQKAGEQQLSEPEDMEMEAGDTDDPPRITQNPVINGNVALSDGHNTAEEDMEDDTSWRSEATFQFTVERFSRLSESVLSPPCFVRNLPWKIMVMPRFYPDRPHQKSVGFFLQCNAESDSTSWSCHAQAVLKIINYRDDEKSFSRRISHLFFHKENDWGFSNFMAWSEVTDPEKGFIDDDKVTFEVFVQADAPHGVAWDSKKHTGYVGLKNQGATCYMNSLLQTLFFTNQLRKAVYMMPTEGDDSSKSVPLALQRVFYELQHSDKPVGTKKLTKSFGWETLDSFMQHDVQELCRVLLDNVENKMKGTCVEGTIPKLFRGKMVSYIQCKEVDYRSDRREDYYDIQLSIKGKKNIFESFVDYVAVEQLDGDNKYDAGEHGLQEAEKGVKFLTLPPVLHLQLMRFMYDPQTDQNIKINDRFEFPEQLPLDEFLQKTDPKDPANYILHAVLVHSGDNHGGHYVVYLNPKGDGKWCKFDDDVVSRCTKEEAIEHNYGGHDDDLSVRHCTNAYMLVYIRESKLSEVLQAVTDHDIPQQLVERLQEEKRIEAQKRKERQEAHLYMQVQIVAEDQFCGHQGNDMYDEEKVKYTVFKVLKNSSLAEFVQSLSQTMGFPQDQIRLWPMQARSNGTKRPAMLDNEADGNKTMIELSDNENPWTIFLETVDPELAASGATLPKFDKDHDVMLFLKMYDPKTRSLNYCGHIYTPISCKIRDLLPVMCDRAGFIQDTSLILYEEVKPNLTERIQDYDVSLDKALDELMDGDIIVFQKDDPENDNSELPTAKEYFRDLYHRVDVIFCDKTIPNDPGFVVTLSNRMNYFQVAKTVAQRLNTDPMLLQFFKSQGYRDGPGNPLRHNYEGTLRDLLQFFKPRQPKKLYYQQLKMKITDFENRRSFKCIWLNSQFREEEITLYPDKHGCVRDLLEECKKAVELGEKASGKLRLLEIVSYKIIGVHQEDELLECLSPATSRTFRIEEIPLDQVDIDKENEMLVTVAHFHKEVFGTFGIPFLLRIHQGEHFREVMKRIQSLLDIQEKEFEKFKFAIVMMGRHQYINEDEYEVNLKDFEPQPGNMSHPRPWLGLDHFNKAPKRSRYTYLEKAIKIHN
With `COc1ccc2[nH]c3c(c2c1)CCN1C(=O)CN(CCc2ccccc2)C(=O)C31C` (stereo not given) the inhibition was 4.73%. `CCS(=O)(=O)c1cccc(C(=O)Nc2c(C(N)=O)oc3ccccc23)c1` showed an inhibition of 1.8%. For `Cc1csc2nc(COc3ccccc3NC(=O)c3ccccc3)cc(=O)n12`, the inhibition was -2.52%. `O=C(CCc1nc(-c2cccnc2)no1)Nc1cc(Cl)ccc1O` was tested, and the inhibition was -16.2%. Molecule `Cc1cc(O)c2c(C)c(CC(=O)N3CCC[C@H]3C(=O)O)c(=O)oc2c1` has an inhibition of 0.928%. `OCCN1CCN(CC(O)COCCOc2ccc(Cl)cc2)CC1` (stereo not given) gave an inhibition of 6.76%. `Cc1cc(-c2cnc(C)nc2C2CCN(C(=O)Cc3ccccc3F)CC2)on1` showed an inhibition of 0.853%. `Cc1c(-c2nn3c(-c4ccco4)nnc3s2)cccc1[N+](=O)[O-]` was tested, and the inhibition was 35% (active). `O=C(Nc1ccc(F)cc1F)c1csc2c1CCCCC2` gave an inhibition of 3.29%. Work on `Cc1nn(Cc2ccccc2)c(C)c1C(=O)NS(=O)(=O)c1ccccc1Cl` yielded an inhibition of 1.27%. Work on `Cc1nn(C)c(Cl)c1C1CCCN1C(=O)c1ccc(C)n(C)c1=O` (stereo not given) yielded an inhibition of 2.77%. Molecule `NC(=O)c1c(NC(=O)c2ccccc2Oc2ccccc2)sc2c1CCN(Cc1ccccc1)C2` has an inhibition of -143%. `O=C(CN1C(=O)[C@@H]2CCCN2c2ncccc21)NCc1ccccc1F` was tested, and the inhibition was -0.124%. Molecule `COc1ccc(C2C3CCCCC3(O)CCN2C(=O)/C=C/c2cc(OC)c(OC)c(OC)c2)c(OC)c1` (stereo not given) has an inhibition of 2.72%. `CCc1ccc(-n2c(=O)c3ccccc3n(CC(=O)NCCC3=CCCCC3)c2=O)cc1` gave an inhibition of 8.71%. For `Cc1nn(CC(=O)c2cc(C)n(-c3ccc4c(c3)OCO4)c2C)c(C)c1[N+](=O)[O-]`, the inhibition was -2.39%. Work on `CCc1cnc(N2CCC3(CCN(C(=O)c4cccnc4)C3)CC2)nc1` yielded an inhibition of 1.31%. Work on `COc1ccc(Cn2c(=O)[nH]c3cc(C(=O)N4CCC(C(N)=O)CC4)ccc3c2=O)cc1` yielded an inhibition of -1.91%. In the case of `NC(=O)c1ccccc1NC(=O)C1CN(c2nc3c(F)cccc3s2)C1`, the inhibition is reported as -0.695%. Work on `COc1cc2c(cc1OC)-c1cc(NCc3ccccc3)nc(=O)n1CC2` yielded an inhibition of -10.1%. For `Cc1nc(C2CCCN2C(=O)c2cccc3ncccc23)ncc1C(=O)N1CCOCC1` (stereo not given), the inhibition was 1.41%. `Cc1nc(CN2CCn3c(CNC(=O)C4CC4)cnc3C2C)cs1` (stereo not given) showed an inhibition of -127%. `O=C(Nc1ccc2c(c1)CCC2)N1CC2CN(S(=O)(=O)c3ccccc3)CC(C1)O2` gave an inhibition of -2.8%. In the case of `CC1CCC(NC(=O)C2(C)Cc3ccccc3C(=O)N2Cc2ccccc2)CC1` (stereo not given), the inhibition is reported as -18.1%. For `Cn1c(=O)n(C2CCN(CCc3ccccc3)CC2)c2ncncc21`, the inhibition was 2.05%. With `CC(C)CN1[C@H]2CCN(C(=O)c3cccn3C)CC[C@@H]2Oc2ccccc2S1(=O)=O` the inhibition was -3.56%. Work on `C=C1Nc2ccccc2C(=O)N1c1cccc(NC(=O)c2ccc(F)cc2)c1` yielded an inhibition of 1.49%. `COc1c2c(cc3c1C(c1nnnn1-c1ccc(C)cc1C)N(C)CC3)OCO2` (stereo not given) showed an inhibition of 10.7%. `CCc1ccc(C(=O)COc2ncnc3scc(-c4ccccc4)c23)cc1` showed an inhibition of 4.6%. In the case of `CC(C)(C)c1cc(-c2ccccc2)nc(-c2ccccc2)c1`, the inhibition is reported as 1.78%. `CN(C(=O)COc1ncnc2c1cnn2-c1ccccc1)C1CCCCC1` gave an inhibition of 1.52%. For `COc1cc(C)c(CN2CCC3(CC2)OCCc2cnc(C)nc23)cc1C`, the inhibition was -2.12%. Molecule `CCOc1ccccc1C1C2=C(CC(C)(C)CC2=O)Nc2ccccc2N1C(=O)c1ccccc1` (stereo not given) has an inhibition of -4.8%. `Cc1c(S(=O)(=O)Nc2ccccc2F)cc(C(=O)N2CCCCC2)n1C` showed an inhibition of 5.73%. Work on `Cc1nc(Nc2ccccn2)cc(C2CCCN2C(=O)c2cccnc2)n1` (stereo not given) yielded an inhibition of -7.09%. For `COc1ccccc1CNc1ccc2c(cc1=O)[C@@H](NC(C)=O)CCc1cc(OC)c(OC)c(OC)c1-2`, the inhibition was -13.3%. `O=C(COc1ccccc1-c1nnc(-c2ccccc2)o1)Nc1cc(F)ccc1F` gave an inhibition of 5.06%. `CC(/C=C/C(=O)NO)=C\C(C)C(=O)c1ccc(N(C)C)cc1` (stereo not given) gave an inhibition of -1.05%. For `COC(=O)c1ccccc1NC(=O)c1nc(-c2ccccc2)oc1C`, the inhibition was -0.0638%. Work on `Cc1cc2nc(N3CCOCC3)n(CC(=O)Nc3ccccc3F)c(=O)c2n1C` yielded an inhibition of -0.476%. Work on `Cn1ccc(-c2cc(C(=O)NCCc3ccccn3)c3ccccn23)n1` yielded an inhibition of 0.582%. Work on `CC(C)C(=O)N[C@@H](CO)[C@H](O)c1ccc([N+](=O)[O-])cc1` yielded an inhibition of 0.416%. Work on `Cc1nnc(C(=O)Nc2ccc(C(=O)NCc3ccccc3C)cc2)s1` yielded an inhibition of 6.22%. With `O=C(O)COc1cc(O)c2c(=O)cc(-c3ccccc3)oc2c1` the inhibition was -6.31%. In the case of `COc1cccc(N2CCN(C(=O)Nc3ccc4c(c3)NC(=O)CO4)CC2)c1`, the inhibition is reported as 3.68%. `O=S(=O)(Cc1noc(-c2ccc(OC(F)(F)F)cc2)n1)c1ccc(F)cc1` was tested, and the inhibition was -2.05%. `CN(Cc1ccccc1)Cc1cn[nH]c1-c1ccc(Cl)cc1` gave an inhibition of -24%. Work on `Cc1nc2nc(NCc3ccccc3)[nH]n2c(=O)c1CCC(=O)N1CCCCC1C` (stereo not given) yielded an inhibition of 2.27%. Molecule `O=C(Nc1ccc(F)cc1)c1ccc(CN2CCOCC2)cc1` has an inhibition of 3.54%. For `CC(=O)N1CCC(NC2(Cc3cc(C(C)(C)C)on3)COC2)CC1`, the inhibition was 0.342%. Work on `COc1ccccc1CNC(=O)c1nc(N2CCSCC2)c2cn(C)nc2n1` yielded an inhibition of -2.16%. In the case of `CC12CCN(CCC(F)(F)F)CCN1C(=O)N(Cc1ccccn1)C2=O` (stereo not given), the inhibition is reported as -2.02%. With `CCCN(C(=O)c1cccc2c1SCCC2=O)c1ccc(F)cc1` the inhibition was -4.01%. `CC1CCc2c(sc3[nH]c(=O)c(C(=O)Nc4ccc(C(N)=O)cc4)c(O)c23)C1` (stereo not given) was tested, and the inhibition was 2.02%. `CSc1ncnc2c1sc1nc(-c3ccccc3)c3c(c12)CC(C)(C)OC3` showed an inhibition of 4.67%. `CCCN1CCN(Cc2nc3nc(C)cc(N4CCCC4)n3n2)CC1` was tested, and the inhibition was 0.57%. `COC1=C(OC)C(=O)C(C)=C(C)C1=O` gave an inhibition of 3.62%. Molecule `COc1cc(C(=O)Nc2ccc(-c3nc4cnccc4o3)cc2)cc(OC)c1OC` has an inhibition of 5%. Work on `CCC(=O)NC(=NCCc1c[nH]c2ccc(Cl)cc12)Nc1nc(C)cc(C)n1` yielded an inhibition of 6.43%. Work on `O=C(C1CCC1)N1CCCC(c2nc(N3CCOCC3)ncc2-c2cccnc2)C1` (stereo not given) yielded an inhibition of 1.73%. For `COc1ccc(-c2nnc(-c3ccccc3)o2)cc1S(=O)(=O)N1CCc2ccccc2C1`, the inhibition was 8.25%. For `Cn1c(CNC(=O)c2cn3ccccc3n2)nc2ccccc21`, the inhibition was -4.22%. `Cc1cnc(C(=O)N2CC[C@@H]3[C@H]2CCCC(=O)N3Cc2ccccc2C(F)(F)F)cn1` gave an inhibition of -3.69%. Work on `COc1ccc(-c2nc3ccccc3c3nnc(SCC(N)=O)n23)cc1` yielded an inhibition of 6.48%. `CC(C)[C@H](Cn1nnc2ccccc21)NC(=O)c1ccc2c(c1)CCN2S(C)(=O)=O` showed an inhibition of -1.02%. `CSc1cccc(NC(=O)CC(=O)Nc2ccc3nc4n(c(=O)c3c2)CCCCC4)c1` was tested, and the inhibition was 1.86%. Work on `CCS(=O)(=O)N1CCC(c2nc(C)c(-c3ccnc(C)n3)s2)CC1` yielded an inhibition of 3.86%. `CCc1cc(C(=O)NC2CC(C)(C)Cc3nc(N4CCCC4)ncc32)no1` (stereo not given) showed an inhibition of -17.3%. In the case of `O=C(c1cccc(F)c1)N1CCN(Cc2cc(=O)c3ccccc3[nH]2)CC1`, the inhibition is reported as 2.84%. `COc1ccccc1NC(=O)CSc1nc2ccccc2n1S(=O)(=O)c1ccc(Br)cc1` was tested, and the inhibition was -6.03%. With `CCCCCCSc1ncnc2c1sc1nc(-c3ccccc3)c3c(c12)CC(C)(C)OC3` the inhibition was 1.19%. Work on `Cc1ccccc1NC(=O)N1CCC(CC(=O)N2CCCCC2)CC1` yielded an inhibition of 5.39%. Molecule `Cc1cc(C(=O)N2CCCC2c2ccccc2C)on1` (stereo not given) has an inhibition of 0.669%. In the case of `O=C(c1nc(-c2ccc3cc[nH]c3c2)no1)N1CCN(c2nsc3ccccc23)CC1`, the inhibition is reported as 2.44%. `COc1cc(C(=O)N[C@@H]2C(=O)Nc3c(c(C)nn3C)[C@H]2c2cccc(Cl)c2)cc(OC)c1OC` was tested, and the inhibition was -9.37%. `C=C1CCC2[C@](C)(CCC[C@]2(C)C(=O)OC)[C@H]1CCc1ccoc1/C=C/C(=O)O` (stereo not given in full) was tested, and the inhibition was 37.2% (active). `Cn1nc(C(=O)N2CCOCC2)c2c1CN(Cc1cccnc1)CC2` was tested, and the inhibition was -1.02%. Work on `O=C(CN(Cc1ccccc1)S(=O)(=O)c1ccccc1)N1CCCCCC1` yielded an inhibition of -6.83%. `Cc1nccn1-c1cc(N2CCCC2)nc2ccnn12` showed an inhibition of -3.6%. With `CC(C)n1ncc2c(C(=O)NCc3ccccc3CN(C)C)cc(C3CC3)nc21` the inhibition was -0.227%. `O=C(Nc1nc2ccc(S(=O)(=O)N3CCOCC3)cc2s1)c1cc2ccccc2oc1=O` gave an inhibition of 0.00877%. Work on `CN1C(=O)C2CCCCN2c2ccc(C(=O)NC3CCCC3)cc21` (stereo not given) yielded an inhibition of -1.37%. `CC1(C2CCN(C(=O)NC3CCCCC3)CC2)NC(=O)NC1=O` (stereo not given) showed an inhibition of 2.45%. `Cc1cnn(CC(=O)N2CCCCCC2c2ccncc2)c1` (stereo not given) was tested, and the inhibition was -1.92%. With `Fc1ccc(-c2nn(-c3cccc(F)c3)c3c2cnc2cc4c(cc23)OCO4)cc1` the inhibition was 8.85%.
